Assay outcomes as filed in PubChem.
hgDAF12 agonist: H. glycines DAF-12 receptor agonists, primary screen, cell-based, luminescence, HEK293, GAL4 fusion, UAS-luciferase; hit rate 1.8% among 370,000; activation, % at 6.8 µM; Nuclear hormone receptor DAF-12 (Heterodera glycines), GAL4 fusion; HEK293 GAL4-hgDAF12 UAS-luciferase reporter, agonist luminescence; normalized to butyrate control;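 active = activation above a cutoff set at the mean of all screened compounds plus 3 SD, cut at about 10% in these data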;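 note: 0% = DMSO wells and 100% = sodium butyrate wells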
ssDAF12 agonist: S. stercoralis DAF-12 nuclear receptor activators, primary screen, cell-based, luminescence, HEK293, GRIP1 co-expression, lit1-tk-luc. Nuclear hormone receptor DAF-12 (Strongyloides stercoralis). HEK293 ssDAF-12/GRIP1 lit1-tk-luc reporter; % of 3 µM dafachronic acid response. activation, % at 6.8 µM. hit rate 1% among 370,000. AID 652126, 2013;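 active = activation above the mean over all tested compounds plus 3 SD, cut at about 0.9% in these data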;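 note: 0% = DMSO-only wells and 100% = 3 µM delta7-dafachronic acid wells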
DAX1 inh-1: DAX1 (NR0B1) inhibitors, primary screen, cell-based, HEK293, Gal4-DAX1, luciferase luminescence; Nuclear receptor subfamily 0 group B member 1 (Homo sapiens), P51843; HEK293 Gal4-DAX1 luciferase reporter; inhibition, % at 6.75 µM; hit rate 0.99% among 340,000;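 active = inhibition above the mean over all tested compounds plus 3 SD, cut at about 4.2% in these data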;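 note: 0% = DAX1-transfected cells with DMSO and 100% = empty-vector control cells with DMSO; inhibition shows as a rise in luminescence from relieved DAX1 repression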
DAX1 inh-2: DAX1 (NR0B1) inhibitors on StAR promoter, primary screen, cell-based, luminescence, SF-1 (NR5A1), full-length DAX-1; hit rate 1.1% among 370,000; inhibition, % at 6.8 µM; HEK293T StAR-luciferase reporter, SF-1/DAX-1 repression relief;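 active = inhibition above the mean over all tested compounds plus 3 SD, cut at about 3.6% in these data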;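 note: 0% = DAX-1 cells with DMSO and 100% = cells lacking DAX-1 with DMSO; higher inhibition means more luminescence from relief of DAX-1 repression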
hcDAF-12 act: H. contortus DAF-12 nuclear receptor activators, primary screen, cell-based, luminescence, HEK293, lit1-tk-luc reporter. AID 652067, 2013. HEK293 hcDAF-12 lit1-tk-luc reporter; 0% DMSO, 100% Δ7-dafachronic acid. hit rate 1.4% among 370,000. activation, % at 6.8 µM;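 active = activation above the mean of all tested compounds plus 3 SD, cut at about 5.5% in these data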;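 note: 100% = response to 3 µM Δ7-dafachronic acid high control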
LXRb hcDAF ctr: LXR agonists, Gal4 luciferase reporter, confirmation, counter-screen for hcDAF-12 agonist project, cell-based, luminescence, HEK293, H. contortus campaign; activation, % at 6.8 µM; HEK293 Gal4-LXR tk-luc reporter, 24 h; normalized: DMSO 0%, positive control 100%; 3,400 tested, under 10 active; shares compounds with hcDAF-12 act;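 active = mean percent activation of the reporter above a cutoff set as the average over tested compounds plus their standard deviation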
Target sequence (P55055 whole entry, looked up, the tested form may be a part): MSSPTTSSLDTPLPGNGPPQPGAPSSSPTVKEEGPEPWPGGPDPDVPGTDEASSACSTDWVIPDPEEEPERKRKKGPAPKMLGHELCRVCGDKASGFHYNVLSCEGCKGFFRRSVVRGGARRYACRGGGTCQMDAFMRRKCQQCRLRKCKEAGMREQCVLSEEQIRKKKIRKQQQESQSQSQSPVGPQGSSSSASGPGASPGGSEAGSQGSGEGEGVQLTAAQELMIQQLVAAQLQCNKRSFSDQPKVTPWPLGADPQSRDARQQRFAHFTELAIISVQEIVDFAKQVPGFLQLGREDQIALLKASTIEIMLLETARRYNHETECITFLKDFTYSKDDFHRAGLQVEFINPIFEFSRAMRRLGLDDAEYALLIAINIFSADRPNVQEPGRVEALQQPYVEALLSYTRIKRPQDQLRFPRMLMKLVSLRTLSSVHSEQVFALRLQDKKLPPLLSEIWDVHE
hcDAF12 conf: H. contortus DAF-12 receptor agonists, confirmation, cell-based, luminescence, HEK293, lit1-tk-luc, triplicate; shares compounds with hcDAF-12 act; HEK293 hcDAF-12 lit1-tk-luc reporter; % of Δ7-dafachronic acid response; activation, % at 6.8 µM; hit rate 61% among 3,400; AID 743032, 2013;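 active = mean activation across triplicate tests above the threshold derived from the earlier primary screen, cut at about 5.5% in these data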;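 note: 0% = DMSO only wells and 100% = 3 µM Δ7-dafachronic acid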
* = called active by the depositor; / = not tested or not shown. Rows were chosen to be rich in hits. Some 4.1% of all compounds tested hit in one or more screens of this group.

SMILES	hgDAF12 agonist	ssDAF12 agonist	DAX1 inh-1	DAX1 inh-2	hcDAF-12 act	LXRb hcDAF ctr	hcDAF12 conf
COC(=O)c1ccc(N=NNc2ccc(C(=O)OC)cc2)cc1	7	0	-1	3	10*	1	12*
COc1ccccc1Cc1nc(-c2ccc(Br)o2)no1	4	1	-2	3	8.1*	0	8.0*
O=C(CSc1nnc2ccccn12)c1ccc2c(c1)OCCO2	9	0	3	3.8*	6.6*	1	4
CSc1ccc(C2NN=C(c3ccccc3)S2)cc1 (stereo not drawn)	15*	2.3*	/	4	12*	2	14*
Cc1ccc(NC(=S)Nc2ccccn2)cc1C	13*	1.8*	/	1	8.6*	1	11*
COc1ccc(-c2nn(-c3ccccc3)cc2C2CC(c3cccs3)=NN2C(=O)CCC(=O)O)cc1 (stereo not drawn)	-1	0	-1	0	1	/	/
Oc1ccccc1-c1cc(-c2ccccc2)n[nH]1	19*	4.5*	5.9*	3.7*	19*	2	21*
COc1ccc(NC(=O)NC2CCN(S(=O)(=O)c3ccc(F)cc3)CC2)cc1OC	2	-1	/	1	-4	/	/
CC1CC(C)CN(CCCNC(=O)c2ccc3nc(N4CCOCC4)sc3c2)C1 (stereo not drawn)	-1	-2	0	0	-1	/	/
CN(Cc1ccc(F)cc1)S(=O)(=O)c1ccc2[nH]c(=O)[nH]c2c1	0	-2	1	-1	0	/	/
O=C(O)CN1C(=O)/C(=C/C=C/c2ccccc2)SC1=S	1	-1	1	0	0	/	/
CC(=O)c1cc(-c2ccccc2)n(CC(=O)NCc2ccccc2)c1C	0	-1	/	-2	-3	/	/
COc1ccc(NC(=O)c2ccccc2NC(=O)c2ccccc2)cc1	4	-1	-2	-1	1	/	/
N#CC(C#N)=Cc1cc2ccccc2nc1N1CCCCC1	1	0	0	0	7.1*	0	1
Nc1ccc(-c2cnc3ccccc3n2)cc1	11*	0	/	2	7.1*	2	7.5*
COc1ccc(-c2ccc(C(=O)Nc3ccc(NC(C)=O)cc3)c3occc23)c(C)c1	1	-1	/	-1	0	/	/
Cc1ccc(S(=O)(=O)Nc2cc(C)cc(CCNC=O)c2C)cc1	-1	0	0	-1	-1	/	/
CCOC(=O)C1(C)CCN1C(=O)c1cc(F)cc(F)c1 (stereo not drawn)	1	-1	/	0	0	/	/
COc1cccc(C(=O)/C=C/Nc2ccc(S(=O)(=O)Nc3onc(C)c3C)cc2)c1	9	0	0	3	13*	0	2
O=c1oc2ccccc2cc1-c1nc2ccccc2o1	9	1.0*	2	3	8.8*	1	6.3*
Cc1cc(C(=O)NCc2cccs2)no1	2	-2	1	0	0	/	/
O=C(Nc1nccs1)c1ccc(-c2ccccc2Cl)o1	12*	2.4*	3	2	6.7*	1	6.2*
O=C(/C=C/c1ccccc1Cl)Nc1ccc2c(c1)C(=O)NC2=O	2	-2	0	0	-2	/	/
CCn1cc(Cl)c(C(=O)Nc2cccc(C(F)(F)F)c2)n1	3	-1	0	0	1	/	/
NC(=O)C1CCCN(C(=S)Nc2cccc3ccccc23)C1 (stereo not drawn)	2	0	1	1	7.7*	0	0
SMILES	hgDAF12 agonist	ssDAF12 agonist	DAX1 inh-1	DAX1 inh-2	hcDAF-12 act	LXRb hcDAF ctr	hcDAF12 conf
Cc1ccc(CNC2CCC23CCC(c2ccccc2)CC3)o1 (stereo not drawn)	2	-1	/	/	0	/	/
COc1cc(NC(=O)c2cc(-c3ccco3)on2)c(OC)cc1Cl	4	0	2	1	6.6*	0	7.7*
NC(=O)c1ccccc1N/C=C/C(=O)c1cccs1	10	1	2	3	8.3*	2	5.6*
CCC(CC)C(C(=O)NCc1ccccc1)N1CCN(c2cccc(C)c2C)CC1 (stereo not drawn)	2	-1	/	2	1	/	/
Cc1cc(C)cc(NC(=S)Nc2ccccn2)c1	4	1	0	0	7.5*	0	4
CN(C(=O)c1ccccc1)c1nc2ccccc2s1	13*	0	0	2	6.8*	1	6.2*
COc1ccc(/C=C/C(=O)c2cc(Cl)ccc2O)c(OC)c1	6	-1	1	0	1	/	/
C=CCNC(=O)CN(C(=O)Cc1ccc(Cl)nc1)c1cccc(Br)c1	2	-2	/	0	-2	/	/
COc1ccc(N2CCOCC2)c(NC(=O)c2cccs2)c1	1	0	0	0	0	/	/
CC(C)c1ccc(NC(=O)[C@@H]2CCC(=O)N2C2OC(=O)c3ccccc32)cc1 (stereo partly drawn)	7	0	4	3	7.4*	0	5
CC1CCc2nc(/C(C#N)=C/c3cccnc3)sc2C1 (stereo not drawn)	13*	0	6.4*	3.8*	7.1*	1	5
CCCOc1ccc(C2Nc3cccc4cccc(c34)N2)cc1	2	0	0	0	6.7*	0	4
CC(=O)c1cccc(N=C2C(=O)Nc3ccccc32)c1	2	0	0	1	6.6*	0	2
COc1ccc(-c2cc(-c3ccccc3O)[nH]n2)cc1	22*	4.4*	2	3.7*	20*	3	23*
O=C(O)C(Cc1c[nH]c2ccccc12)N1Cc2ccccc2C1=O (stereo not drawn)	8	3.0*	4	1	6.9*	1	8.0*
Cc1cc(C)n2nc(Nc3ccccc3)cc2n1	2	0	1	1	7.2*	0	11*
CCOC(=O)c1[nH]c2ccc(Br)cc2c1NC(=O)CNC	2	0	1	0	9.9*	0	5
